SKKanGAS inh = S. pyogenes SKKanGAS growth inhibitors in kanamycin, primary screen, streptokinase expression inhibitor project, SKKanGAS strain, BacTiter-Glo luminescence. 6 h. inhibition, % at 7.5 µM. hit rate 1.3% among 300,000;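 active = mean replicate score, as percent of positive control median, at least 50; inconclusive = mean below 50 but one replicate at or above 50; inactive = mean and every replicate below 50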;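 also: strain carries kanamycin resistance gene driven by streptokinase promoter and grows in 40 µg/ml kanamycin; loss of luminescence reflects streptokinase promoter inhibition or plain growth inhibition; 0% = median of DMSO wells and 100% = positive control at its reference dose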
tim23-1 inh = growth inhibitors of tim23-1 mutant yeast, primary screen, luminescence, uHTS; hit rate 1.3% among 330,000; S. cerevisiae tim23-1 growth, BacTiter-Glo luminescence, 24 h; AID 463212, 2010; inhibition, % at 20 µM;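 active = growth inhibition of the mutant yeast at or above 50%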;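 also: temperature-sensitive mutant grown at 25 °C; plate controls were DMSO-treated mutant yeast for no effect and medium wells lacking yeast for full effect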
NALP1 inh = NALP1 inflammasome inhibitors in reconstituted yeast, colorimetric, S. cerevisiae, triplicate retest. S. cerevisiae NALP1/ASC/caspase-1 growth, X-gal OD620, 72 h. inhibition, % at 10 µM. hit rate 0.61% among 280,000. AID 2071, 2009; in the data active = inhibition mostly above about 24%, no sharp cut-off; inactive = mostly below about 32%
TIM10 inh = growth inhibitors of isogenic TIM10 control yeast, primary screen, counter-screen for tim10-1 yeast inhibitor project, luminescence, uHTS | S. cerevisiae TIM10 strain growth, BacTiter-Glo luminescence, 24 h | inhibition, % at 10 µM | hit rate 1.4% among 330,000 | AID 463195, 2010;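 active = inhibition of 40% or more at the single tested concentration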;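 also: wild-type TIM10 isogenic control strain grown at permissive 25 °C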
tim10-1 inh = growth inhibitors of tim10-1 mutant yeast, primary screen, luminescence, uHTS. S. cerevisiae tim10-1 ts strain growth, BacTiter-Glo, 24 h. inhibition, % at 20 µM. hit rate 2.2% among 330,000;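 active = inhibition of at least 40%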;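 also: mutant grown at 25 °C; 0% = DMSO wells with yeast and 100% = wells holding no yeast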
PfHsp90 yeast 2 = growth inhibition of PfHsp90-expressing yeast, primary screen, antimalarial PfHsp90 inhibitor project, S. cerevisiae, BacTiter-Glo luminescence, single point, set 2; hit rate 0.32% among 310,000; inhibition, % at 9.4 µM; BacTiter-Glo ATP, 48 h; yeast lacking PDR1 and PDR3 efflux regulators; AID 504621, 2011;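 active = every replicate shows inhibition above about 80%, whatever the replicate mean, limit read from the data; inconclusive = mean inhibition reaches the set limit but some replicate falls short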;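 also: 0% = DMSO neutral controls and 100% = 20 µM radicicol positive controls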
tim10-1 conf = growth inhibitors of tim10-1 mutant yeast, confirmation, single concentration, luminescence, S. cerevisiae | AID 463213, 2010 | inhibition, % at 20 µM | shares compounds with tim10-1 inh | S. cerevisiae tim10-1 ts strain growth, BacTiter-Glo, 24 h | hit rate 56% among 7,400;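 active = inhibition of yeast growth at or above a set limit in either of two repeat tests at 20 µM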;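 also: tim10-1 mutant grown at permissive 25 °C to find synthetic lethal compounds; 0% = DMSO yeast wells and 100% = medium wells without yeast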
tim10 confirm = growth inhibitors of wild-type TIM10 yeast, confirmation, counter-screen for tim10-1 synthetic lethality project, single concentration, luminescence, S. cerevisiae | AID 463215, 2010 | hit rate 63% among 4,600 | inhibition, % at 10 µM | S. cerevisiae tim10 strain growth, BacTiter-Glo luminescence, 24 h | shares compounds with TIM10 inh;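 active = inhibition of yeast growth at or above a set limit in either of two replicates at 10 µM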;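 also: this counterscreen used the strain with wild-type TIM10; 0% = yeast with DMSO and 100% = medium wells lacking yeast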
tim23-1 confirm = tim23-1 mutant yeast growth inhibitors, confirmation, luminescence, single concentration; shares compounds with tim23-1 inh; S. cerevisiae tim23-1 growth, BacTiter-Glo luminescence, 24 h; inhibition, % at 20 µM; hit rate 83% among 4,400;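 active = inhibition above about 39% in either of two replicate wells at 20 µM, limit read from the data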;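 also: temperature-sensitive tim23-1 mutant grown at 25 °C; 0% = DMSO wells with yeast and 100% = medium wells without yeast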
Starred values were filed as active, the others as inactive; ? = inconclusive; · = not tested or not shown. Sampled rows, rich in hits. Any-hit rate of the full collection: about 4.8%.

SMILES	SKKanGAS inh	tim23-1 inh	NALP1 inh	TIM10 inh	tim10-1 inh	PfHsp90 yeast 2	tim10-1 conf	tim23-1 confirm	others
CC1CC(NC(=O)c2c(O)nc3ccccn3c2=O)CC(C)(C)C1 (stereo unspecified)	·	·	·	·	·	-8	·	·
CN1CCN(C(=O)c2cc(COc3c(F)cccc3F)on2)CC1c1ccccc1 (stereo unspecified)	4	63*	11	52*	42*	110*	21	50*	tim10 confirm=53*
Cc1c(Cl)cccc1N=Cc1ccc([N+](=O)[O-])s1	-6	65*	-7	83*	67*	112*	61*	76*	tim10 confirm=65*
COc1cc2c3c(c1)C(C)=CC(C)(C)N3C(=O)C2=O	-4	57*	5	12	41*	1	28	57*
O=C(Nc1ccccc1C(=O)NCc1ccccc1)c1ccccc1Br	0	34	30	16	15	11	·	·
COC(=O)c1cn(NC(=O)/C=C/c2ccc(OC)c(OC)c2)c(=O)c2ccccc12	3	3	20	10	9	-16	·	·
CCOc1ccc(C(=O)NCC(=O)N2CCN(Cc3ccccc3)CC2)cc1	·	4	·	6	14	18	·	·
O=C1CS(=O)(=O)N(Cc2cccc(F)c2)c2ccc(Br)cc21	·	66*	·	34	48*	-29	48*	-6
Cc1cccc(N=N/C(=C\O)C(=O)c2ccc(Br)cc2)c1	53*	64*	2	36	57*	-79	52*	44*
O=C(Nc1ccc(N2CCCCC2)cc1)c1ccc([N+](=O)[O-])o1	13	74*	2	45*	59*	4	47*	70*	tim10 confirm=38*
C[C@H](CO)N1C[C@H](C)[C@@H](CN(C)S(=O)(=O)c2cn(C)cn2)Oc2c(NC(=O)Nc3ccc4c(c3)OCO4)cccc2C1=O	·	10	·	2	14	23	·	·
O=C(c1ccc(O)cc1)c1ccc(Cl)cc1	3	39	9	-4	40	5	26	·
COc1ccccc1-c1noc2ncnc(Nc3ccccc3C)c12	7	25	12	-21	11	1	·	·
CCCn1c(=O)[nH]c(=O)c2c1nc(-c1ccc(OC(F)(F)C(F)C(F)(F)F)cc1)n2CCOC (stereo unspecified)	10	6	14	9	17	8	·	·
Cc1cc(C)nc(SC2=CS(=O)(=O)c3ccccc32)n1	0	21	25	28	15	38	·	·
O=c1cc(N2CCc3ccccc3C2)[nH]c(=O)n1-c1ccc(Cl)cc1	2	-13	1	-3	6	-25	·	·
NNc1nc(-c2ccccc2)c2cc(Cl)ccc2n1	47	63*	-21	48*	54*	9	32*	52*	tim10 confirm=24
C=CCOC(=O)C(C#N)c1nc2ccccc2nc1N1CCN(Cc2ccccc2)CC1 (stereo unspecified)	·	50*	18	36	47*	1	36*	43*
O=[N+]([O-])c1ccc(Sc2ncccn2)c([N+](=O)[O-])c1	-1	53*	2	37	42*	-38	50*	40*
N/C(=N\OC(=O)c1ccc(Cl)cc1Cl)c1ccccc1	16	82*	8	87*	62*	-4	55*	78*	tim10 confirm=84*
NNC(=O)COc1ccc(-c2nccc(-c3ccc(F)cc3)n2)cc1	3	55*	6	13	49*	14	30	41*
O=S1(=O)C=C(Sc2nnc(-c3ccccc3)o2)c2ccccc21	18	57*	13	91*	94*	111*	92*	85*	tim10 confirm=91*
CCOc1ccc(C(C)(C)C)cc1S(=O)(=O)n1nc(C)cc1C	5	54*	0	46*	46*	32	41*	51*	tim10 confirm=0
Cn1cnnc1Sc1ccc(/C=C/C(=O)c2ccc(O)cc2)cc1[N+](=O)[O-]	-3	37	-2	24	25	5	·	·
O=C1C(CSCc2ccccc2)NC(=S)N1c1ccccc1 (stereo unspecified)	-2	36	13	24	24	·	·	·
SMILES	SKKanGAS inh	tim23-1 inh	NALP1 inh	TIM10 inh	tim10-1 inh	PfHsp90 yeast 2	tim10-1 conf	tim23-1 confirm	others
CN1c2ccccc2C(C)(C)C12C=Cc1cc(O)ccc1O2 (stereo unspecified)	6	55*	-7	43*	52*	·	41*	52*	tim10 confirm=42*
CCOC(=O)c1sc(=NC(=O)c2cccc(OC)c2)n(C)c1C	-9	14	-4	13	15	·	·	·
CC(C)(C)c1ccc(NC(=O)N2CCCN(c3ccc([N+](=O)[O-])cn3)CC2)cc1	5	61*	37	43*	43*	6	50*	57*	tim10 confirm=42*
O=C1C(Cl)=C(NCc2cccnc2)C(=O)c2ccccc21	0	69*	17	39	45*	4	30	64*
CCn1c(COc2ccc(=O)n(-c3ccccc3)n2)n[nH]c1=S	4	-6	-18	-3	9	-17	·	·
O=C(Nc1cccc2ccccc12)NC(Cc1ccccc1)C(=O)O (stereo unspecified)	5	18	-1	8	-16	1	·	·
Cc1cc(N/N=C/c2ccc(Cl)cc2)nc(NCc2ccccc2)n1	3	75*	47	11	48*	1	41*	36
C[C@@H]1C=CC(=O)O[C@@H]1c1ccc(Cl)cc1	8	56*	-2	43*	45*	·	41*	40*	tim10 confirm=41*
COc1cc(/C=C(\C#N)C(=O)NCC2CCCO2)ccc1OC(=O)c1ccco1 (stereo unspecified)	·	64*	·	34	40*	·	34*	53*
Cc1ccc(C(=O)OCC(=O)N(C)c2ccccc2)c(C)c1	1	52*	-6	18	57*	-17	50*	46*
c1ccc(-n2cnc3cc(NCc4cccs4)ccc32)cc1	18	51*	11	52*	46*	-4	33*	70*	tim10 confirm=46*
COc1ccccc1-n1c(SCC(=O)Nc2cccc3ccccc23)nc(O)cc1=O	40	17	12	6	1	-2	·	·
